{"source": "the supplement of paper PMC10338343", "note": "± gives the standard deviation."}
{"system": "MILI (PIWIL2) piRISC loaded with piRNA #1 (26 nt)", "assay": "pre-steady-state target cleavage rate (min^-1); guide: piRNA #1 5'p-UGAGGUAGUAGGUUGUAUAGUAUCCA; MIWI and MILI are mouse PIWI proteins and EfPiwi is from a freshwater sponge; tags in brackets are library labels; higher = faster piRNA-guided slicing of the target", "conditions": "auxiliary factor: 500 nM mouse GTSF1", "procedure,_shortened": "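Sequencing of uncleaved targets, normalised to depth and to weakly complementary targets, was the readout of this Cleave-'n-Seq assay. A transcribed, DNA-blocked target RNA library (0.1 nM) was mixed with 1 nM active affinity-purified piRISC carrying one synthetic guide, with or without 500 nM GTSF1 partner protein, in HEPES–potassium acetate buffer at 33 °C for 0–8 or 0–960 min. Three trials were pooled, k3 was capped at 0.0001 min^-1, and a burst-and-steady-state fit gave the pre-steady-state cleavage rate.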"}
{"sequence": "GGAGACCUAUGAUAUGUUGGUAUACCUCA", "pre-steady-state target cleavage rate": "< 0.0001"}
{"sequence": "GGAGACCUAUGUAAACAACCUACUAGCUCA", "pre-steady-state target cleavage rate": "0.00495 ± 0.0023"}
{"sequence": "GGAGACCUAUCUAUACUACGUACUACCUCA", "pre-steady-state target cleavage rate": "0.013 ± 0.0024"}
{"sequence": "GGAGACCUAACUAUUCUACCUACUACCUCA", "pre-steady-state target cleavage rate": "0.104 ± 0.021"}
{"sequence": "GGAGACCAUACUAAACAACCUACAACCUCA", "pre-steady-state target cleavage rate": "0.117 ± 0.016"}
{"sequence": "GGAGACCUUACUUUACAACCUUCUACCUCA", "pre-steady-state target cleavage rate": "0.00698 ± 0.0032"}
{"sequence": "GGAGACCUAACUAUACUACCUACUUCCUCA", "pre-steady-state target cleavage rate": "0.0587 ± 0.013"}
{"sequence": "GGAGACCUAUGAUUACAACCUACUACCUACA", "pre-steady-state target cleavage rate": "0.00666 ± 0.0024"}
{"sequence": "GGAGACCUAUGACUACAACCUACUACCUCA", "pre-steady-state target cleavage rate": "0.00416 ± 0.0019"}
{"sequence": "GGAGACCUAUGAUAACAUCCUACUAGCUCA", "pre-steady-state target cleavage rate": "0.00409 ± 0.0032"}
{"sequence": "GGAGACCUAUGUUUACAACCUACUACGUCA", "pre-steady-state target cleavage rate": "0.00415 ± 0.0018"}
{"sequence": "GGAGACCUAUGAUAAACAACCUACUACCUCA", "pre-steady-state target cleavage rate": "0.00811 ± 0.0029"}
{"sequence": "GGAGACCUAUCUAUACAAGGAUGAUGGAGA [g13:g20:cont:t1A]", "pre-steady-state target cleavage rate": "< 0.0001"}
{"sequence": "GGAGACCUUACUAUACAACUACUACCUCA", "pre-steady-state target cleavage rate": "0.0157 ± 0.0032"}
{"sequence": "GGAGACCAUACAAUACAACCAACUACCUCA", "pre-steady-state target cleavage rate": "0.00736 ± 0.0032"}
{"sequence": "GGAGAGGAUACUAUACAUGGUACUACCUCA", "pre-steady-state target cleavage rate": "0.00387 ± 0.0028"}
{"sequence": "GGAGAGGAUACUAUUGUACCUACUACCUCA", "pre-steady-state target cleavage rate": "0.131 ± 0.0096"}
{"sequence": "GGAGACCUAUGAAUACAUCCUACUACCACA", "pre-steady-state target cleavage rate": "0.0133 ± 0.0041"}
{"sequence": "GGAGACCUAUCUAUUCAACGUACUACCUCA", "pre-steady-state target cleavage rate": "0.00945 ± 0.003"}
{"sequence": "GGAGACCUUACUAUACAACCUACUAUCCUCA", "pre-steady-state target cleavage rate": "0.194 ± 0.022"}
{"sequence": "GGAGACCUAUCUAUACAUGCUACUACCUCA", "pre-steady-state target cleavage rate": "0.0973 ± 0.012"}
{"sequence": "GGAGACCUAUGAUAUGUUCCUUCUACCUGA", "pre-steady-state target cleavage rate": "< 0.0001"}
{"sequence": "GGAGACGAUACUAUACAACCUACUUCCUGA", "pre-steady-state target cleavage rate": "0.00812 ± 0.005"}
{"sequence": "GGAGACCAUAGUAUACAACCUACUACGUCA", "pre-steady-state target cleavage rate": "0.0462 ± 0.0097"}
{"sequence": "GGAGACCUAUGAUAACAACCUACAUGGAGA [g8:g16:cont:t1A]", "pre-steady-state target cleavage rate": "< 0.0001"}
{"sequence": "GGAGACCUAACUUUACAUCCUACUACCUCA", "pre-steady-state target cleavage rate": "0.143 ± 0.025"}
{"sequence": "GGAGACCUAUCUAUAGCAACCUACUACCUCA", "pre-steady-state target cleavage rate": "0.0831 ± 0.016"}
{"sequence": "GGAGAGGAUACUAUAAACCUACUACCUCA", "pre-steady-state target cleavage rate": "0.0203 ± 0.0036"}
{"sequence": "GGAGACCAUACUAUACAACCAACUACCACA", "pre-steady-state target cleavage rate": "0.00384 ± 0.0026"}
{"sequence": "GGAGACGAUACUAUACAACCUACUACCUAA", "pre-steady-state target cleavage rate": "0.153 ± 0.015"}
{"sequence": "GGAGACCUAACUAUACAACCUACCUACCUCA", "pre-steady-state target cleavage rate": "0.0837 ± 0.018"}
{"sequence": "GGAGUGGAAACUAUACAACCUACAACCUCA", "pre-steady-state target cleavage rate": "0.0962 ± 0.023"}
{"sequence": "GGAGACCUUACUAUACAACCUACAUGGAGA [g8:g22:cont:t1A]", "pre-steady-state target cleavage rate": "0.00299 ± 0.0029"}
{"sequence": "GGAGACCUUACUUUACAAGCUACUACCUCA", "pre-steady-state target cleavage rate": "0.232 ± 0.013"}
{"sequence": "GGAGACCUAUGUUACAACCUACUACCUCA", "pre-steady-state target cleavage rate": "0.0425 ± 0.0076"}
{"sequence": "GGAGACCUAUGAUUAUCAACCUACUACCUCA", "pre-steady-state target cleavage rate": "0.00367 ± 0.0025"}
{"sequence": "GGAGACCUAUCUAUAGAACCUACUACCACA", "pre-steady-state target cleavage rate": "0.0472 ± 0.0098"}
{"sequence": "GGAGACCAUACAAUAGAACCUACUACCUCA", "pre-steady-state target cleavage rate": "0.179 ± 0.02"}
{"sequence": "GGAGACCUUACUUAUCAACCUACUACCUCA", "pre-steady-state target cleavage rate": "0.0518 ± 0.014"}
